Assay results taken from PubChem BioAssay AID588692 (Broad Institute, 2011).
The whole screen tested about 360,000 compounds, of which about 830 (0.23%) were called active. The full list was thinned out, with actives kept by preference. Unmarked numbers belong to inactive results.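 The calls were made as follows: active = mean luciferase reporter signal, scaled so untreated is 0 and the glycosylation-blocking control 100, at or above a set limit in every replicate; inconclusive = mean reaches the limit but not every replicate does; inactive = mean below the limit.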

assay: increase of ERlucT glycosylation luciferase signal, primary screen, N-linked glycosylation inhibitor project, D54 ERlucT cells, luminescence, set 2 (AID 588692); conditions: 24 h, at 12.5 µM, hits give high values, percent of 100 nM tunicamycin response;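 also: luciferase carries N-glycosylation sites so blocking glycosylation raises the light; 0% = median of neutral control wells and 100% = median of 100 nM tunicamycin wells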

Structure (SMILES) | reporter increase
O=[N+]([O-])c1ccc(C=Nc2ccc(Cl)cc2Cl)s1 | 36.7% (active)
CSc1ncnc2c1ncn2CCCNCc1ccco1 | -1.13%
O=C(Cn1cnc2ccccc21)Nc1ccccc1-c1ccccc1 | 0.271%
CC(=O)c1ccc(S(=O)(=O)NCCC(=O)N2CCN(c3ccccn3)CC2)cc1 | -0.855%
CNC(=O)C(NC(=O)c1ccccc1)=C(C)C | -0.912%
CSc1cc(C)n(-c2ccccc2C)c(=S)c1C(C)=O | -0.347%
CNC(=O)c1cccc2nc3ccccc3nc12 | 39.1% (active)
CCCC(=O)Nc1nc2ccc(NC(=O)c3c(F)c(F)c(OC)c(F)c3F)cc2s1 | 45.8% (active)
CCCNC(=O)C1(C)CCN(Cc2ccc(Cl)c(Cl)c2)C1 (stereo not drawn) | 0.635%
CN(CCO)C(=O)c1nc[nH]c1C(=O)N(C)Cc1ccccc1 | 1.82%
Fc1ccc2nc(-c3ccccc3)nc(SCc3nnc(-c4ccccc4)o3)c2c1 | -4.84%
O=C1/C(=C\c2ccc(O)cc2)CCC1CNc1ccc(Cl)cc1 (stereo not drawn) | 10.4%
CC1(C)CC(=O)C=C(NCc2ccncc2)C1 | 1.27%
CCn1c(SCC(=O)NC2CC2)nnc1-c1ccccc1OC | 1.11%
CC(C)CC1C(=O)N(Cc2cn(CC3CCCCC3)nn2)CCS(=O)(=O)N1Cc1ccc(-c2ccc(Cl)cc2)cc1 (stereo not drawn) | -5.63%
CCOCCCNC(=S)N1CCC(NC(=O)C2CCCCC2)CC1 | -1.17%
CN(C(=O)CSc1nnc(-c2ccc3c(c2)OCO3)o1)C1CCS(=O)(=O)C1 (stereo not drawn) | 1%
CC[C@H]1OC(=O)[C@H](C)[C@@H](O[C@H]2C[C@@](C)(OC)[C@@H](O)[C@H](C)O2)[C@H](C)[C@@H](O[C@@H]2O[C@H](C)C[C@H](N(C)C)[C@H]2O)[C@](C)(O)C[C@@H](C)[C@@H]2N[C@@H](COCCOC)O[C@H]([C@H]2C)[C@]1(C)O | 0.0685%
O=C(NCN1CCN(CCO)CC1)c1cnccn1 | 1.41%
Cc1ccc(C)c(NC(=O)CCC(=O)N/N=C2/CC(=O)CC(C)(C)C2)c1 | 0.203%
Cc1[nH]n(C(N)=S)c(=O)c1N=Nc1ccc(Cl)cc1Cl | -0.0505%
C[C@H](CO)N1C[C@H](C)[C@H](CN(C)CC2CC2)Oc2ccc(NC(=O)CCN3CCOCC3)cc2C1=O | 1.29%
O=C(CCNS(=O)(=O)c1ccccc1)NCCSc1ccc(Br)cc1 | 2.32%
Nc1ccc(C(=O)Nc2ccccc2N)cc1 | 69.6% (active)

Structure (SMILES) | reporter increase
CC(NCc1cccs1)C(=O)Nc1cc(Cl)cc(Cl)c1 (stereo not drawn) | 0.0655%
CCN(CC)C(=O)CSc1nnc(-c2cnccn2)n1-c1ccc(C)cc1 | 1.32%
CSc1ccc(/C=N/N2CCN(Cc3ccccc3Cl)CC2)cc1 | 2.53%
NNC(=O)CNC(c1ccccc1)c1cc(Cl)ccc1NC(=O)c1ccccc1 (stereo not drawn) | -3.39%
Cc1cccn2cc(-c3cccc(S(=O)(=O)N4CCCCC4)c3)nc12 | -0.565%
CN(C)S(=O)(=O)c1ccc(N2CCCC2)c(C(=O)Nc2ccc(Br)cc2F)c1 | -1.25%
COC(=O)c1cccc(N(C(=O)c2ccco2)C(C(=O)NC2CCCC2)c2ccco2)c1 (stereo not drawn) | 1.26%
CC(C)CCNC(=O)Cn1c(=O)oc2cc(S(=O)(=O)N3CC(C)CC(C)C3)ccc21 (stereo not drawn) | 114% (active)
CCc1c(C)n([O-])c2c([n+]1=O)CCCCC2 | 2%
Cc1cccc(N2C(=O)N3[C@H](c4ccc(F)cc4)[C@@H]4C(=O)N(C5CCCCC5)C(=O)[C@@H]4[C@]3(Cc3ccccc3)C2=O)c1 | 78.2% (active)
COc1cc(N/C=C2\CC(=O)NC(C)=C2C#N)cc(OC)c1OC | 0.911%
O=C(COC(=O)Cn1cnc2ccccc21)Nc1cccc2c1C(=O)c1ccccc1C2=O | 103% (active)
N#Cc1ccc(C2=CC(=O)C[C@H](c3ccc(Cl)cc3)C2)cc1 | 1.89%
Cc1ccccc1NC(=O)c1ccc(COc2ccc3c(C)cc(=O)oc3c2)cc1 | -2.09%
Cc1ccc(F)c(S(=O)(=O)NC(=O)C2(C)CCN2C(=O)CCc2cccs2)c1 (stereo not drawn) | 2.26%
O=C(Nc1ccccc1F)c1ccc(S(=O)(=O)N2CCCCCC2)cc1 | -0.684%
O=C(COc1ccc(Cl)cc1)Nc1ccc2oc(=O)ccc2c1 | -2%
O=C(Nc1ccc(S(=O)(=O)N2CCc3ccccc3C2)cc1)c1ccccc1 | -1.85%
COCCNC(=O)CN1C(=O)CSc2ncccc21 | 3.24%
COc1cc(C(=S)N2CCOCC2)cc(OC)c1OC(=O)c1cc([N+](=O)[O-])c(C)c([N+](=O)[O-])c1 | 1.27%
COc1ccc(C(C)C)cc1-c1ccc2nncn2c1 | -0.123%
O=C(O)CC(Cc1ccccc1)C(=O)Nc1ccc([N+](=O)[O-])cc1 (stereo not drawn) | -1.27%
CCCNC(=O)C1(C)CCN(C(=O)c2cc(F)ccc2C)C1 (stereo not drawn) | -0.06%
O=c1ccc2cc(S(=O)(=O)NCCCc3ccccc3)ccc2[nH]1 | -0.159%
